# Test results: publication PMC4336329 (PLoS ONE, 2015)
# Hit rate of the full screen: of about 310,000 compounds, about 14,000 (4.5%) showed an effect of 50% or more. The effect is printed as a negative number. The list comes from a sample in which strong results are over-represented; it also holds similar structures and randomly drawn compounds.
# Biological target: human ether-à-go-go-related gene (hERG) potassium channel (human, UniProt Q12809)
# Assay: primary screen, population patch clamp on CHO cells stably expressing hERG; higher = less effect of the substance
# 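Further: peak tail current of the secondary pulse compared with the same well before compound.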
# Sequence of human ether-à-go-go-related gene (hERG) potassium channel (Q12809 whole entry, looked up): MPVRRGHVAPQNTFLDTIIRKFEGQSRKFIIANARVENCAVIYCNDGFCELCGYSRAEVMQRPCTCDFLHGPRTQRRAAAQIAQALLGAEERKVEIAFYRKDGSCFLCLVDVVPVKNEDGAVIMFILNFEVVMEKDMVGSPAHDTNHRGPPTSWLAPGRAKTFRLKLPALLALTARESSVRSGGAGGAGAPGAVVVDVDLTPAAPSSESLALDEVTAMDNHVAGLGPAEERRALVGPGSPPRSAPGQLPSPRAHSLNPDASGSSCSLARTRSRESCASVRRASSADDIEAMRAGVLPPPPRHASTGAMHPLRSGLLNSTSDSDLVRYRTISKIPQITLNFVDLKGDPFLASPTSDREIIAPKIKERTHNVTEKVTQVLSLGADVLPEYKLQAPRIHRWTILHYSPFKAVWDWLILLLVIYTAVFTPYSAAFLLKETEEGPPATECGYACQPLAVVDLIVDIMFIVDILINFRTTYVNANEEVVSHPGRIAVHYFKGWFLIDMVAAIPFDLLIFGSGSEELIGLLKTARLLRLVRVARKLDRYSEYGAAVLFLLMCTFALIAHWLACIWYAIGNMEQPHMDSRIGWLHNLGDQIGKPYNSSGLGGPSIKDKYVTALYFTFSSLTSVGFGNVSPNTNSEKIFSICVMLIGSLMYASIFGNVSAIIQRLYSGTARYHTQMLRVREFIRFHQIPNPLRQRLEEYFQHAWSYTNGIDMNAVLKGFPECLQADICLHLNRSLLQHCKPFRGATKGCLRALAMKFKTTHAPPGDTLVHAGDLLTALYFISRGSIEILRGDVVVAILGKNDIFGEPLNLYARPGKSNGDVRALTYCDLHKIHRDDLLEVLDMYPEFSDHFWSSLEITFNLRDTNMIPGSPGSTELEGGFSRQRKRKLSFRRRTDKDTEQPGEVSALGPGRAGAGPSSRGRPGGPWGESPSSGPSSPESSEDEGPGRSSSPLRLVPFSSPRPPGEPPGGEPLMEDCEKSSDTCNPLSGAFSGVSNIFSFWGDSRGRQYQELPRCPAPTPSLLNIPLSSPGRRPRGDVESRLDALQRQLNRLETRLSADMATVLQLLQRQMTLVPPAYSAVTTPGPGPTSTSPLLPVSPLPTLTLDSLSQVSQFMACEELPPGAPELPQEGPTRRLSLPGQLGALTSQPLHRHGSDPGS
row,Structure (SMILES),"hERG current change (%, negative = inhibition) at 10uM [%]"
1,CCCCn1c(N)c(S(=O)(=O)c2ccc(C)cc2)c2nc3ccccc3nc21,-0.298
2,Cc1nc2cc(NS(=O)(=O)c3c(C)c(C)cc(C)c3C)ccc2s1,3.47
3,CCOC(=O)c1cnc(SC)nc1Oc1cccc(NS(=O)(=O)c2ccccc2)c1,16.1
4,Cc1ccc(C2(CCNS(=O)(=O)c3ccc(C)cc3)CCOC(C(C)C)C2)cc1 (stereo not drawn),-53.5
5,CCN(CC)S(=O)(=O)c1ccc2c(c1)c(=O)c(C(=O)NCCc1ccccc1)cn2C,-0.204
6,O=C(Nc1ccccc1NC(=O)NC1CCCCC1)NC1CCCCC1,0.961
7,CNCCOc1ccc(Cl)c(Cl)c1.O=C(O)C(=O)O,12.8
8,Cc1ccc(C)c(NC(=S)N2CCC(NC(=O)c3cccc(F)c3)CC2)c1,1.08
9,O=C1CC2(CCCCC2)Oc2ccccc21,14.4
10,O=C(Nc1oc2ccccc2c(=O)c1-c1ccc(Br)cc1)c1ccco1,-52.5
11,CC(C)NC(=O)N1CCN(c2ccncc2S(=O)(=O)N2CCCCC2)CC1,5.19
12,CCOc1ccc(S(=O)(=O)NCCC(=O)NCC(c2ccco2)N2CCCCC2)cc1 (stereo not drawn),-17.7
13,OCCC1CN(Cc2cccc(O)c2)CCN1CCc1ccccc1 (stereo not drawn),-24.4
14,N/C(=N\OC(=O)COc1ccccc1)c1ccc(Cl)cc1,2.9
15,O=C(ON=C1CCN(c2ccc([N+](=O)[O-])cc2)CC1)c1ccccc1,-47.5
16,O=C(CN1CCC(n2nnc3cc(F)ccc32)CC1)Nc1ccc2c(c1)CCC2,-21.3
17,CC1CCC(C(C)C)C(OC(=O)COC(=O)c2ccccc2N)C1 (stereo not drawn),9.64
18,CC(C)c1ccc(N(C(=O)c2csnn2)C(C(=O)NC2CCCC2)c2ccncc2)cc1 (stereo not drawn),-57.8
19,O=C(CN1CCN(S(=O)(=O)c2ccc(F)cc2)CC1)Nc1ccc2c(c1)OCO2,-40.6
20,CCn1ncc(S(=O)(=O)Nc2cccnc2)c1C,5.02
21,COc1ccc(Cn2c(=O)[nH]c3cc(OC)c(OC)cc3c2=O)cc1,7.17
22,CCC(=O)N1CCCc2cc(S(=O)(=O)N3CCN(c4ccccc4F)CC3)ccc21,-23.7
23,COc1ccc2nc(N3CCN(C(=O)C4COc5ccccc5O4)CC3)sc2c1 (stereo not drawn),-61.2

row,Structure (SMILES),"hERG current change (%, negative = inhibition) at 10uM [%]"
1,CN1CCc2nc(NC(=O)COc3ccc(C#N)cc3)sc2C1,-7.85
2,O=C(CCCN1C(=O)/C(=C/c2ccc(F)cc2)SC1=S)NCCCn1ccnc1,-71
3,CCOc1ccc(Nc2nc(N)c([N+](=O)[O-])c(N3CCN(CC)CC3)n2)cc1,-62.6
4,O=C(NCc1ccc(Cl)cc1)C(=O)NCC(c1cccnc1)N1CCN(c2ccc(F)cc2)CC1 (stereo not drawn),-45.5
5,COc1ccc(C2CC(=O)c3cc(OC)c(OC)cc32)cc1OC (stereo not drawn),20.7
6,CCCOc1ccc(S(=O)(=O)N2CCCC2)cc1[N+](=O)[O-],-30.1
7,COc1ccc(OCCN2CCN(C(=O)c3ccc(OC)cc3)CC2)cc1,-87.2
8,O=[N+]([O-])c1ccc(N2CCN(CCOc3nonc3-c3ccccc3)CC2)c(Cl)c1,-4.17
9,O=C(Cc1ccc([N+](=O)[O-])cc1)N1CCc2ccccc2C1,-17.7
10,CC(=O)Nc1ccc(Oc2cc(C#N)c(C#N)cc2N2CCOCC2)cc1,-16.9
11,COc1ccc(OC)c2c1C(=O)C(Cl)=C(Cl)C2=O,13.4
12,CN1CCN(C(=O)c2ccc(C3SCC(=O)N3Cc3ccco3)cc2)CC1 (stereo not drawn),6.13
13,COc1cc(NC(=O)COc2ccc(Br)cc2)ccc1NC(=O)C(C)C,4.1
14,CN1CCN(c2ccc(S(=O)(=O)N3CCCCC3)cc2NC(=O)COc2ccc(F)cc2)CC1,-75.2
15,CC(=O)Nc1sc2c(c1CN1CCN(c3ccc(F)cc3)CC1)CCCC2,-6.73
16,CCCCOC(=O)C1=C(C)NC(=O)NC1c1ccccc1 (stereo not drawn),6.12
17,COc1ccccc1CNC(=O)C1CC2Cn3c(nc4ccccc43)C2N1C (stereo not drawn),-9.34
18,Fc1ccc(-n2cc(-c3ccccc3)[n+]3c2SCC3)cc1.[Br-],-22.7
19,CC(C)[C@@H](C(=O)NC1CCN(Cc2ccccc2)CC1)N1C(=O)N2CCc3c([nH]c4ccccc34)[C@@]2(C)C1=O,-74.6
20,Cc1ccc(C(OCC(O)CN2CCCCC2)c2ccccc2)cc1 (stereo not drawn),-86.6
21,CCSc1ccccc1C(=O)NCCCn1ccnc1,10.2
22,COCCCNC(=S)N1CCN(C(c2ccccc2)c2ccccc2)CC1,5.04
23,O=C(CCC(=O)N1CCSc2ccccc21)NCc1ccc(Cl)cc1,-33.8

row,Structure (SMILES),"hERG current change (%, negative = inhibition) at 10uM [%]"
1,O=C(c1cc2ccccc2s1)N1CCN(c2ccccn2)CC1,-11.5
2,CC1CCc2nc(NC(=O)CN3CCN(Cc4ccc5c(c4)OCO5)CC3)sc2C1 (stereo not drawn),-66.7
3,Cn1c(CCCOc2ccc(Cl)cc2Cl)nnc1SCC(=O)Nc1cccc(F)c1,-3.24
4,COc1ccc(CNn2c(-c3cccc(C)c3)nc3ccccc3c2=O)cc1OC,-73.6
5,CCN(CC)S(=O)(=O)c1ccc2[nH]c(=O)cc(C(=O)NCC3CCCO3)c2c1 (stereo not drawn),-10.3
6,NC(=O)c1cc(S(=O)(=O)N2CCN(c3ccc([N+](=O)[O-])cc3)CC2)cs1,-74.4
7,Cc1ccccc1/C=N/n1c(-c2ccccn2)n[nH]c1=S,14.7
8,O=c1[nH]c(CN2CCN(Cc3ccc4c(c3)OCO4)CC2)nc2ccccc12,-58.9
9,Cc1nc(N2CCN(c3ccccn3)CC2)c2c(C)c(C(=O)Nc3ccc(Br)cc3C)sc2n1,11.6
10,CCN(CC)CCOC(=O)c1ccc(NC(=S)NC(=O)/C=C/c2ccco2)cc1,-0.561
11,Cc1ccc(NC(=O)CSc2nnc(-c3cccnc3)o2)c(C)c1,3.3
12,C/C(=N/NC(=O)c1ccco1)c1cccc(NC(=O)c2ccc(C)o2)c1,-45.4
13,S=C(NCc1ccccc1)N1CCN(C(=S)NCc2ccccc2)CC1,12.9
14,COc1ccc(S(=O)(=O)N2CCCC2C(=O)Nc2ccc(C)cc2)cc1 (stereo not drawn),-15.3
15,CCc1ccc2c(c1)C(C)=CC(C)(C)N2,17
16,Cn1c(SCC(=O)Nc2ccccc2F)nnc1-c1cccs1,-24.2
17,O=C(COc1ccccc1)Nc1ccc2c(c1)C(=O)N(CC1CCCO1)C2=O (stereo not drawn),6.03
18,Nc1cccc(NP(=O)(c2ccccc2)c2ccccc2)c1,11.7
19,CN1CCN(S(=O)(=O)c2cccc([N+](=O)[O-])c2)CC1,18.7
20,COc1ccc(/C=C/c2nc3sc4c(c3c(=O)o2)CCC4)cc1,4.28
21,Fc1cccc(CSc2nnc3ccc(-c4ccncc4)nn23)c1,-60.4
22,Cc1c(C(=O)Nc2cc(S(=O)(=O)N3CCOCC3)ccc2N2CCN(C)CC2)oc2ccccc12,-10.8
23,O=[N+]([O-])c1cccc(S(=O)(=O)Nc2ccc(S(=O)(=O)N3CCCC3)cc2)c1,2.95

row,Structure (SMILES),"hERG current change (%, negative = inhibition) at 10uM [%]"
1,O=C(NC1CCCC1)c1ccc(CSc2nc3ccncc3n2Cc2ccc(F)cc2)cc1,-40.7
2,COc1ccc(NC(=O)C2CCN(S(=O)(=O)c3c(C)noc3/C=C/N(C)C)CC2)cc1,-15.3
3,COc1ccc(C(=O)Nc2cccc(-c3ccc4nncn4n3)c2)cc1OC,8.84
4,COc1ccc(NC(=O)Cn2c(=O)oc3cc(S(=O)(=O)N4CCCC4)ccc32)cc1,5.26
5,CCCCOc1ccc(NC(=O)CN2CCN(C(=O)OCC)CC2)cc1.Cl,-28.6
6,CC1(C)CC(=O)c2ccc(O)cc2O1,4.03
7,O=C(NCCC(=O)N1CCN(C(=O)c2ccco2)CC1)c1ccc(Br)cc1,-28.6
8,O=C(CCn1c(=O)[nH]c2ccsc2c1=O)Nc1ccc(F)c(F)c1,21
9,COc1ccc(-c2csc3ncnc(N4CCN(c5ccccc5)CC4)c23)cc1,12.3
10,CCOc1ccc(N2C(=O)/C(=C/c3cccs3)N(CC(=O)OC)C2=S)cc1,-28
11,COC(=O)c1ccc(NC(=O)c2c(C(=O)Nc3ccccc3)sc3nc(C)cc(=O)n23)cc1,15.3
12,COc1ccc(NS(=O)(=O)c2ccc(NC(=O)C3CC3)cc2)cc1,18.6
13,COc1ccc(N2CCN(CC(=O)Nc3ccc(C)cc3)CC2)cc1,-18.7
14,O=C(c1ccccc1NS(=O)(=O)c1ccc(F)cc1)N1CCCCC1,-4.35
15,CCCCOC(=O)CCCc1ccc([N+](=O)[O-])cc1[N+](=O)[O-],-52
16,NC(=O)Cn1nnc(-c2ccc(CN3CCCCC3)cc2)n1,21.6
17,C=CCn1c(NCc2ccc(OC)cc2O)nc2ccccc21,-23.1
18,OCCC1CN(Cc2ccc3cc(Cl)ccc3n2)CCN1Cc1ccsc1 (stereo not drawn),-65
19,CCCCC1(C(=O)OC)NC(c2ccc(O)cc2)C2C(=O)N(c3ccccc3)C(=O)C21 (stereo not drawn),2.03
20,Cc1ccc(S(=O)(=O)c2c(N)n(CCCO)c3nc4ccccc4nc23)cc1,-21.4
21,O=c1[nH]c(O)c(N=Nc2cccc(S(=O)(=O)N3CCOCC3)c2)c(=O)[nH]1,-73.7
